The record followed here is PubChem BioAssay AID2685 (National Center for Advancing Translational Sciences (NCATS), 2010).

Out of some 320,000 compounds screened, about 2,100 (0.66%) were called active. Inconclusive results (about 53%) are left out. The call rests on the fitted dose curve; in most records, active means well fitted inhibition curve with a large enough effect in the signal ratio, with a control signal flat (not every such curve was filed as active); inconclusive means small, poorly fitted or top-dose-only effect, or effect the other way, or a change in a side signal; inactive means flat fitted curve, though single readings scatter; the % refers to the signal ratio. The entries come from a sample that favours actives as a whole.
Potency means the concentration at half of the fitted maximal effect.

The nature of the test: qHTS Assay for Lipid Storage Modulators in Drosophila S3 Cells.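 On cell number change: cells counted by Cell Tracker Red CMTPX staining in the red channel.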 On lipid storage change, negative = inhibition: on the % scale 0 is the no-effect control and ±100 the full control effect. The conditions noted are these: BODIPY lipid droplet fluorescence, 18-24 h, cells fed with added oleic acid; cell number change: measured here: cell count max response; series mostly up to 46.1 µM. The method in brief:
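Drosophila S3 cells loaded with oleic acid (400 uM, as added) and compounds at several concentrations; lipid droplets imaged by 488-nm laser-scanning cytometry, 500–530 nm intensity and object ratio to cell channel. Percent activity normalized to 20 uM Triacsin C.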
(In general: qHTS replaces the single test concentration by a dilution series.)
For `Cc1cccc(NC(=O)c2cccc(N3C(=O)CCC3=O)c2)c1`, the Potency result is “inactive” and the cell number change was -21.8%.

As to `COc1cc(C2CC(c3cccs3)=NN2C(=O)CCl)ccc1OC(F)F` (centres undefined), the Potency is 11.6 µM (active) and the cell number change was 6.96%. Regarding `Cc1ccc(NS(=O)(=O)c2ccc(-c3ccc(=O)[nH]n3)o2)c(C)c1`, the Potency entry was “inactive” and the cell number change is 3.54%. On the same counts, the results for `COCCCn1c(C(=O)NC2CCCCC2C)cc2c(=O)n3cccc(C)c3nc21` (centres undefined) are 20.6 µM (active) and 8.96%. `S=C(NCC1CCCO1)Nc1ccccc1` (centres undefined): the Potency result is “inactive” and the cell number change came to -0.626%. On the same counts, the results for `Cc1ccc(S(=O)(=O)N/N=C/c2ccc3nccnc3c2)cc1` are “inactive” and -5.68%. Take `CC(C)CC(=O)NC(c1ccccc1)c1c(O)ccc2ccccc12` (centres undefined): the Potency entry is “inactive” and the cell number change turned out to be -6.8%. As for `O=C1OCC(CO)(CO)N=C1NNc1ccccc1Cl`, the Potency entry was “inactive”. The same measure, in the same setting: the value for `Cc1ncoc1C(=O)Nc1cccc(Cl)c1C` was “inactive”. Regarding `O=C(CCNC(=O)N1CC(=O)Nc2ccccc21)Nc1ccc(Br)cc1F`, the Potency entry is “inactive” and the cell number change is -22.5%. Regarding `CCCc1cc2c(=O)c(-c3ccccn3)c(C)oc2cc1O`, the Potency result was “inactive” and the cell number change was -9.21%. On the same counts, the results for `COc1ccc(CCC(=O)OCC(=O)Nc2ccccc2)cc1` are “inactive” and 3.15%. On to `O=C(CCCN1C(=O)/C(=C/c2ccccc2)SC1=S)N1CCOCC1`, for which the Potency result was “inactive” and the cell number change worked out at 15.4%. `COc1ccc2nc(N3C(=O)/C(=C/c4ccc(Cl)cc4)NC3=S)sc2c1`: the Potency result is “inactive” and the cell number change was found to be 28.8%. For `CCCc1ccc2oc(C(=O)N3CCN(CC(=O)NC(C)C)CC3)c(C)c2c1`, the Potency is 4.11 µM (active) and the cell number change was -11.6%.

`COc1cccc(NC(=O)C2C3C=CC4(O3)C2C(=O)N(CCCN2CCCC(C)C2)C4C(=O)NC2CCCCC2C)c1` (centres undefined): the Potency result is “inactive” and the cell number change turned out to be -4.5%. For `Cc1c(C(=O)NCc2ccc(F)cc2)oc2ccc(S(=O)(=O)N3CCOCC3)cc12` the same measures were “inactive” and -3.6%.

For the molecule `CN=C(Nc1ccc(C(=O)OC)s1)c1ccccc1`, the Potency result is “inactive”.

Consider `CCc1ccc(C(=O)C(C)OC(=O)Cc2n[nH]c(=O)c3ccccc23)cc1` (centres undefined), for which the Potency is 13 µM (active) and the cell number change amounted to -26.4%. For `CCCCNC(=O)COc1ccccc1C(=O)c1cc(C#N)c(=O)n(CCOC)c1` the same measures were “inactive” and 1.51%.

In the case of `CC1(C)C2CC[C@]1(C)C(=O)N(CCCCN1CCN(c3ccccn3)CC1)C2=O`, the Potency result was “inactive” and the cell number change was 15.1%. For `O=C(NC1CCCCC1)C(c1ccc(F)cc1)N(Cc1ccco1)C(=O)Cn1nnc2ccccc21` (centres undefined) the same measures were 16.4 µM (active) and 19.8%.

In the case of `CC(C(=O)NC1CCS(=O)(=O)C1)N1C(=O)/C(=C/c2ccc(Cl)cc2)SC1=S` (centres undefined), the Potency is 20.6 µM (active) and the cell number change came to -12.5%. For `CC(C)(C)C(=O)c1sc2nc(-c3cccs3)cc(C(F)(F)F)c2c1N` the same measures were “inactive” and -8.91%.

With `CC(C)(C)c1ccc(C(=O)NCC(=O)N2CCCC2)cc1`, the Potency result is “inactive” and the cell number change stood at 12.2%. In the case of `Cc1cccc(NC(=O)NNC(=O)c2ccc(C)c([N+](=O)[O-])c2)c1`, the Potency result is “inactive” and the cell number change is 11.9%.

For `NS(=O)(=O)c1ccc(CNC(=S)NC2CCCCC2)cc1`, the Potency result is “inactive” and the cell number change was -8.89%. For `CCOCCCNC(=O)C(Cc1ccccc1)NC(=O)c1ccco1` (centres undefined) the same measures were 13 µM (active) and -1.42%. `Cc1cc(NC(=O)c2cccs2)ncc1NC(=O)c1cccc(F)c1`: the Potency entry was “inactive” and the cell number change was 0.447%. As to `Cc1ccc(-c2c(C(=O)Nc3ccccc3C)c(C)[nH]c(=S)c2C#N)o1`, the Potency result is “inactive” and the cell number change is 5.19%. Take `COc1ccc(N2CCN(CC(=O)c3ccc(Cl)cc3)CC2)cc1`: the Potency is 6.51 µM (active). As to `Cc1nc2c(sc(=S)n2Cc2ccco2)c(=O)n1CC(=O)Nc1ccc(F)cc1`, the Potency is 16.4 µM (active) and the cell number change was 20.2%. On the same counts, the results for `Cc1ccc(-c2nnnn2C2C/C(=N\NC(N)=S)C3OCC2O3)cc1` (centres undefined) are “inactive” and -15.7%.

Regarding `Cc1nn(Cc2ccc(C(=O)n3cccn3)o2)c(C)c1Br`, the Potency entry is “inactive” and the cell number change is -2.33%. For `Cc1cccc(NS(=O)(=O)c2cn(C)c(=O)n(C)c2=O)c1C` the same measures were “inactive” and 14.4%. On the same counts, the results for `Nc1nonc1-n1nnc(C(=O)N/N=C/c2ccoc2)c1-c1ccccc1` are “inactive” and 11.3%.

In the case of `O=C(NCC1CCCO1)c1ccc(NC(=O)c2ccc([N+](=O)[O-])cc2)cc1` (centres undefined), the Potency result is “inactive” and the cell number change stood at 13.2%. Turning to `Nc1cc(C(=O)OCC(=O)N2CCCC2=O)ccc1Cl`, the Potency entry is “inactive”. On to `Cc1cccc(NC(=O)NCC(c2ccc(F)cc2)N2CCN(C)CC2)c1` (centres undefined), for which the Potency result was “inactive”.

On to `CCN(CC)C(=O)c1ccc(-c2cccs2)s1`, for which the Potency result is “inactive” and the cell number change is 3.13%.

Consider `Cc1cc(Br)cc2c1NC(=O)C2(O)CC(=O)c1ccco1` (centres undefined), for which the cell number change was 3.68% and the lipid storage change, negative = inhibition is 9.35% [at 9.22 µM] (inactive).

With `O=C(Nc1ccccc1)N(CCN1CCOCC1)Cc1cccc(Cl)c1`, the Potency result was “inactive” and the cell number change worked out at -10.2%. On the same counts, the results for `Cc1cc(C(=O)Nc2c(C)nn(Cc3ccc(Cl)cc3)c2C)no1` are “inactive” and -17.6%. On the same counts, the results for `CC(C)(C)CC(=O)Nc1nnc(C(F)(F)F)s1` are “inactive” and 0.161%.

In the case of `O=C(Nc1ccc(F)cc1)N1CCN(c2nc3ccccc3s2)CC1`, the Potency was 4.11 µM (active). Turning to `Cc1ccc(OCCCC(=O)Nc2ccc(N3CCOCC3)cc2)c(C)c1`, the Potency result was “inactive”.
